Test results reported in PubChem BioAssay AID652039 (The Scripps Research Institute Molecular Screening Center, 2013).
The campaign covered roughly 370,000 compounds. About 3,300 (0.89%) were called active.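 The calls were made as follows: active = activation above the mean of all tested compounds plus 3 SD, computed per campaign excluding outliers beyond control limits (cut at about 13% in these data); inactive = the rest.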 Only a selection was taken, and actives are over-represented in it overall.

Target: Kallikrein-7 (Homo sapiens) (UniProt P49862)
Sequence (P49862 whole entry, looked up): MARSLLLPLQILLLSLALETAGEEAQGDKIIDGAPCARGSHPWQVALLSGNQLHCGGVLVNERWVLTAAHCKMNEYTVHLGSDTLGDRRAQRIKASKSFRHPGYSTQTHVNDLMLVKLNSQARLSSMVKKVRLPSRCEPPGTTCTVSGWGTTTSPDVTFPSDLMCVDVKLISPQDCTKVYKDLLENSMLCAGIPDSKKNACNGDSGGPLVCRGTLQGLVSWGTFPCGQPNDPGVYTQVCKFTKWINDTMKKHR
Assay: proKLK7 zymogen activators, primary screen, biochemical, fluorescence intensity (AID 652039)
Details: purified proKLK7, EDANS-DABCYL substrate fluorescence; at 7 µM; stronger effect = higher value; 100% is mature enzyme control, 0% vehicle

Row | SMILES | activation
1 | CC1C/C(=N/NC(=O)c2cccs2)CC(C)(C)C1 (stereo not drawn) | 0.16% (inactive)
2 | O=S1(=O)c2c(cccc2N2CC[C@H](O)C2)O[C@@H]2CCN1C2 | -0.53% (inactive)
3 | CCOC(=O)c1c(NC(=S)Nc2ccccc2)sc2c1CCN(C)C2 | 33.8% (active)
4 | Cc1ccccc1Nc1c(-c2ccccc2)nc2ncccn12 | 0.74% (inactive)
5 | Cc1ccc(-n2c(=O)c(C#N)cc3c(=O)n4ccccc4nc32)cc1C | 2.54% (inactive)
6 | Cc1c(C(C)c2ccccc2O)[nH]c2ccccc12 (stereo not drawn) | 0.01% (inactive)
7 | CCc1cc(=O)oc2cc(C)cc(OC(C)C(=O)O)c12 (stereo not drawn) | 3.59% (inactive)
8 | CC(=O)N1CCc2cc(S(=O)(=O)NCCC(=O)N3CCCC3)ccc21 | 0.03% (inactive)
9 | Cc1ccccc1CN1CCCCC(NC(=O)c2cccc(C#N)c2)C1=O (stereo not drawn) | -1.15% (inactive)
10 | CCn1c(=N)c(C(=O)NCCCOC)cc2c(=O)n3cccc(C)c3nc21 | 62.3% (active)
11 | Cc1cc(=O)oc2c3c(cc(OCC(=O)NCc4ccccn4)c12)OC(C)(C)CC3 | 12.5% (inactive)
12 | Cc1ccc(-n2c(SCC(=O)Nc3ccc(S(=O)(=O)Nc4nccs4)cc3)nnc2-c2cccnc2)cc1 | 0.82% (inactive)
13 | CC(=O)Nc1nc(C)c(-c2csc(Nc3ccc(S(N)(=O)=O)cc3)n2)s1 | 118% (active)
14 | COc1cccc(N(C)C(=O)[C@@H](C)[C@@H](O)c2ccc3ccccc3c2)c1 | -0.02% (inactive)
15 | O=C(CN1CCCc2ccccc21)NCc1ccc(F)cc1 | -0.07% (inactive)
16 | CCC(=O)Nc1ccc2c(c1)C(=O)N(C)[C@@H]1CC[C@@H](CC(=O)NCCc3ccccc3)O[C@H]1CO2 | -0.14% (inactive)
17 | CC(C)(C)OC(=O)NCc1cc(F)ccc1/C=C/S(=O)(=O)NCCc1ccccc1 | 0.29% (inactive)
18 | Cc1ccc(-n2c(SCC(=O)Nc3cccc4ccccc34)nnc2-c2ccco2)cc1 | -0.44% (inactive)
19 | Cc1c(C)c2c(OCC(=O)NCCCO)cc3c(c2oc1=O)CCC(C)(C)O3 | 40.1% (active)
20 | CN1C[C@]2(C=C3CCCCC3n3c(=O)n(-c4ccccc4)c(=O)n32)N=C1NC(=O)c1ccccc1 (stereo partly drawn) | 0.02% (inactive)

Row | SMILES | activation
21 | CN1C(=O)c2cc(NS(C)(=O)=O)ccc2OC[C@@H]2O[C@@H](CC(=O)NCc3ccc(-c4ccccc4)cc3)CC[C@H]21 | -0.3% (inactive)
22 | Cc1ccc(O)c(CCc2ccccc2)n1 | -0.18% (inactive)
23 | Cc1cccc(NC(=O)c2ccc3c(=O)n(CC4CCCO4)c(=S)[nH]c3c2)c1 (stereo not drawn) | -0.97% (inactive)
24 | COc1cccc(OCc2cc(/C=N/NC(=O)c3nc(Cl)c(Cl)c(N)c3Cl)ccc2OC)c1 | 48.2% (active)
25 | COCCCNC(=O)C[C@H]1C[C@@]2(C(=O)OC)C(=C[C@H](C(C)(C)C)O[C@@H]2C)N(Cc2ccc(Cl)cc2Cl)C1=O | -0.25% (inactive)
26 | Cc1ccc(NC(=O)Cc2cccc(F)c2)c(S(=O)(=O)N2CCOCC2)c1 | -0.14% (inactive)
27 | Nn1c(SCC(=O)Nc2ccc(S(N)(=O)=O)cc2)nnc1-c1n[nH]c2c1CCC2 | -0.51% (inactive)
28 | CCCCc1nc(NCc2ccccc2)c(C#N)c2c1CCCC2 | -0.04% (inactive)
29 | O=C(CSc1nc2c(c(=O)[nH]1)CCCC2)N1CCCCC1 | 0.8% (inactive)
30 | CCN1CCN(C(=O)CN(C)S(=O)(=O)c2ccc(OC)cc2)CC1 | -0.44% (inactive)
31 | COC(=O)C1=C(C(=O)c2ccc(C)cc2)C(c2ccccc2)n2nnnc2N1 (stereo not drawn) | -0.19% (inactive)
32 | CCOc1ccc(-n2c(SCC(=O)Nc3cc(C)c(NC(=O)c4ccccc4)cc3OC)nnc2-c2cccc(Cl)c2)cc1 | 4.85% (inactive)
33 | CC(C)Cc1nc(Nc2ccc(S(=O)(=O)N3CCCC3)cc2)c2nnn(Cc3ccccc3)c2n1 | 18% (active)
34 | C[C@H](C(=O)N(C)c1ccccc1)[C@@H](O)c1ccc(Cl)cc1 | 0.11% (inactive)
35 | CCc1nn(CC(=O)N2CCN(CC)CC2)c(=O)c2cccn12 | -0.55% (inactive)
36 | O=C1c2ccccc2NC(c2ccccc2O)N1NS(=O)(=O)c1ccccc1 (stereo not drawn) | 6.73% (inactive)
37 | COC(=O)Cc1cc(=O)oc2c(C)c(O)ccc12 | 66% (active)
38 | Cc1ccc(OCc2nnc(NC(=O)OCC(C)C)s2)cc1 | -0.08% (inactive)
39 | CC(=O)N1CCCN(C2=Nc3ccccc3Sc3ccccc32)CC1 | 0.25% (inactive)
40 | COCc1cc(C)nc(SCC(=O)Nc2cccc(C)c2)c1C#N | 0.51% (inactive)

Row | SMILES | activation
41 | O=C(COc1ccc2c3c(c(=O)oc2c1)CCCC3)NCC(O)c1ccccc1 (stereo not drawn) | -0.24% (inactive)
42 | COc1ccc(Cn2cc(COC(=O)N(C)Cc3ccccc3)nn2)cc1 | 0.16% (inactive)
43 | COc1ccc(C#CCNCc2ccc(OC)cc2OC)cc1 | 0.52% (inactive)
44 | COc1ccc(CNC(=O)COC(=O)C2=Cc3ccccc3OC2)cc1 | 31.2% (active)
45 | CC(C)(C)OC(=O)NCCc1ccccc1/C=C/S(=O)(=O)NCc1ccc(F)cc1 | -0.22% (inactive)
46 | CNc1nc(SC)nc(N(C#N)CC(=O)OC)n1 | -0.23% (inactive)
47 | Nc1nc2cc(Cl)ccc2n1N | 0.42% (inactive)
48 | CN(C)S(=O)(=O)c1cccc(C(=O)N/N=C\c2ccco2)c1 | -0.04% (inactive)
49 | COC(=O)[C@]12C[C@H](CC(=O)N3CCOCC3)C(=O)N(Cc3ccc(Cl)cc3Cl)C1=C[C@H](COCc1ccccc1)O[C@@H]2C | 0.05% (inactive)
50 | COc1cc(C(=O)N2C(=O)c3cccc(N)c3C2=O)cc(OC)c1OC | 50.3% (active)
51 | Cc1c(OC(C)C(=O)N[C@@H](Cc2ccccc2)C(=O)O)ccc2c3c(c(=O)oc12)CCCC3 (stereo partly drawn) | -18.9% (inactive)
52 | CCCCCn1c(=O)c(C(=O)OCC)c(Cl)c2ccccc21 | 27.6% (active)
53 | Cc1sc2nc(SCC(=O)c3ccc(O)c(O)c3)n(Cc3ccco3)c(=O)c2c1C | -0.81% (inactive)
54 | O=C(CSc1nc2ccccc2n1Cc1ccccc1)NNC(=S)Nc1ccccc1 | -0.17% (inactive)
55 | O=C(NC1CCCCN(Cc2cccc(C(F)(F)F)c2)C1=O)c1ccccc1I (stereo not drawn) | 0.36% (inactive)
56 | c1ccc(-c2cn3cccnc3n2)cc1 | 32.3% (active)
57 | CCCc1cc(=O)oc2c(C)c(OCC(=O)N3CCC(C(=O)O)CC3)ccc12 | 0.06% (inactive)
58 | Cc1cc(=O)oc2c3c(cc(OCC(=O)NCC(O)c4ccccc4)c12)OC(C)(C)CC3 (stereo not drawn) | -10.6% (inactive)
